Targets with a hit are over-represented here; the source holds about 7,900 in all. About 0.6% of all pairs of compound and target were hits.
Legend:
Experiment in all cases: log2 fold change, soluble protein after heating vs DMSO (PISA); higher = thermal stabilisation; K562 cells, 10 uM, 30 min; active = over 0.2 and 3.5 SD of the protein, either way, in both replicates (recomputed)
[1] = compound: NC(=O)Nc1cc(-c2cccc(F)c2)sc1C(=O)N[C@H]1CCCNC1
Procedure, shortened: (§1)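 Soluble protein was quantified by TMTpro 16plex LC-MS/MS after channel sums were equalised. It was obtained as the supernatant after 21,000xg for 90 min from pooled aliquots of K562 cells (2×10^6 cells/mL, 10 μM compound, 30 min) heated for 3 min across 48°C-58°C and extracted in PBS with 0.5% NP-40 at 4°C. Thermal stability values are relative to control samples and come from duplicates. They are given as log2 fold changes.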

[2] = compound: NC(=O)c1cnc(N[C@@H]2CCCC[C@@H]2N)nc1Nc1cccc(-n2nccn2)c1
Procedure, shortened: as §1

[3] = compound: NC1(c2ccc(-c3nc4ccn5c(=O)[nH]nc5c4cc3-c3ccccc3)cc2)CCC1
Procedure, shortened: as §1

[4] = compound: NCC(=O)Nc1ccc(-n2nc(C(F)(F)F)cc2-c2ccc3c(ccc4ccccc43)c2)cc1
Procedure, shortened: as §1

entinostat = compound: Nc1ccccc1NC(=O)c1ccc(CNC(=O)OCc2cccnc2)cc1 [entinostat]
Procedure, shortened: as §1

vorinostat = compound: O=C(CCCCCCC(=O)Nc1ccccc1)NO [vorinostat]
Procedure, shortened: as §1

citarinostat = compound: O=C(CCCCCCNC(=O)c1cnc(N(c2ccccc2)c2ccccc2Cl)nc1)NO [citarinostat]
Procedure, shortened: as §1

silmitasertib = compound: O=C(O)c1ccc2c(c1)nc(Nc1cccc(Cl)c1)c1ccncc12 [silmitasertib]
Procedure, shortened: as §1

[5] = compound: O=C1NC(=O)C(c2cnc3ccccn23)=C1c1cn2c3c(cc(F)cc13)CN(C(=O)N1CCCCC1)CC2
Procedure, shortened: as §1

[6] = compound: c1cc(OCCN2CCCCC2)cc(-c2n[nH]c3ccc(-c4nnc[nH]4)cc23)c1
Procedure, shortened: as §1

Measured: log2 fold change

NUMA1 (UniProt Q14980)
Sequence of UniProt Q14980 (Q14980 whole entry, looked up): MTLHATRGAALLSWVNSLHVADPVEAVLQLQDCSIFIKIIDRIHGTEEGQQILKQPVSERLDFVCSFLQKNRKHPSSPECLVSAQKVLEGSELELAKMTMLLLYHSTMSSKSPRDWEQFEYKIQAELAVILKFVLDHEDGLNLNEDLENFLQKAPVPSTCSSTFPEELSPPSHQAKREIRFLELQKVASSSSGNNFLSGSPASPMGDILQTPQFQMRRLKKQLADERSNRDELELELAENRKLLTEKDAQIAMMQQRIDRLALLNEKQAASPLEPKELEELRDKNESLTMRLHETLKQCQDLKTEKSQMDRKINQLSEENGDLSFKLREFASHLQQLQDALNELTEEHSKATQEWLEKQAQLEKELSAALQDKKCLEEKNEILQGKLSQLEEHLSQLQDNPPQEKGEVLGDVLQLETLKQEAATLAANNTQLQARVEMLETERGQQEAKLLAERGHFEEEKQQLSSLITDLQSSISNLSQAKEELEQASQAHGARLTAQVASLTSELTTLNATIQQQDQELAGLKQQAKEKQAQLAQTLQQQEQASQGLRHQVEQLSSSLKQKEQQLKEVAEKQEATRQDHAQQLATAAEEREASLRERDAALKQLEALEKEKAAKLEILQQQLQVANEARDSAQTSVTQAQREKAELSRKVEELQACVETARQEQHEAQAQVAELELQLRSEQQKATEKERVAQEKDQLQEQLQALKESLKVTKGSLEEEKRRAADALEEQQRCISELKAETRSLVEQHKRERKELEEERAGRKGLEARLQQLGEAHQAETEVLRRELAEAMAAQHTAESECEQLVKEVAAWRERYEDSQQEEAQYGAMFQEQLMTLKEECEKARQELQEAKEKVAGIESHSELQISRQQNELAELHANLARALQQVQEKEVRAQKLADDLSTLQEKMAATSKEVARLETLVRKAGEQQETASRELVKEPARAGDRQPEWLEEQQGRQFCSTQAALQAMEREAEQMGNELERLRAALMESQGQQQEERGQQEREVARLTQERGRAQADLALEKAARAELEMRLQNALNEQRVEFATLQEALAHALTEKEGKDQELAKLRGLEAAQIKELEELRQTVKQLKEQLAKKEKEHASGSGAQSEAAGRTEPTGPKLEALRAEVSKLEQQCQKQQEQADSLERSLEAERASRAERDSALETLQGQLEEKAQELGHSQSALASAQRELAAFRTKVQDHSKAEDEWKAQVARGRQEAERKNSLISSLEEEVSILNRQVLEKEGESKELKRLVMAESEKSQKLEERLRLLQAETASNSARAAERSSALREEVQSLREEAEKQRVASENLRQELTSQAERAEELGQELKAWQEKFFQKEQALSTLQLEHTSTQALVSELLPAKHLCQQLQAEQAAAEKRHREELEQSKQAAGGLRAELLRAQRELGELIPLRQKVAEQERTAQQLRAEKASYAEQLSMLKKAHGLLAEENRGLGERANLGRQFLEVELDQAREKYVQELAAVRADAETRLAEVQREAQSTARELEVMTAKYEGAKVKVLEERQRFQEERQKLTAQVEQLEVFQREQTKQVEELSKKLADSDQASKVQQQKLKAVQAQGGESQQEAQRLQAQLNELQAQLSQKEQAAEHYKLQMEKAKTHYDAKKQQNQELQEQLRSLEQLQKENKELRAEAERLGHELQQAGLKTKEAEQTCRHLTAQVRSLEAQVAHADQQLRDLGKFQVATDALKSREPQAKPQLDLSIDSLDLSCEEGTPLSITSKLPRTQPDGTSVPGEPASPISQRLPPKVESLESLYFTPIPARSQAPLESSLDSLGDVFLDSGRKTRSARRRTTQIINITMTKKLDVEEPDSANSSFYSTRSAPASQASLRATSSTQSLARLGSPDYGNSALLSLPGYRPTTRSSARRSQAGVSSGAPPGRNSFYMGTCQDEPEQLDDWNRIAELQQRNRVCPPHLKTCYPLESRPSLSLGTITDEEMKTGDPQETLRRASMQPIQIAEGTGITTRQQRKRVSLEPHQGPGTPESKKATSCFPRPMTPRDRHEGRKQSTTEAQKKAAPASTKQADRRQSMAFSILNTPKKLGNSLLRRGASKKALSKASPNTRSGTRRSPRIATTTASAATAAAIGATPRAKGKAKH
inactive: [1] -0.117 | [2] -0.091 | [3] -0.139 | [4] 0.101 | entinostat 0.072 | vorinostat 0.002 | citarinostat 0.01 | silmitasertib 0.005 | [5] 0.007 | [6] -0.12

MRPS12 (UniProt O15235)
inactive: [1] 0.207 | [2] -0.053 | [3] -0.005 | [4] 0.221 | entinostat -0.017 | vorinostat 0.038 | citarinostat 0.01 | silmitasertib -0.007 | [5] 0.101 | [6] -0.056

ORC3 isoform 2 (UniProt Q9UBD5)
Sequence of UniProt Q9UBD5 (Q9UBD5 whole entry, looked up): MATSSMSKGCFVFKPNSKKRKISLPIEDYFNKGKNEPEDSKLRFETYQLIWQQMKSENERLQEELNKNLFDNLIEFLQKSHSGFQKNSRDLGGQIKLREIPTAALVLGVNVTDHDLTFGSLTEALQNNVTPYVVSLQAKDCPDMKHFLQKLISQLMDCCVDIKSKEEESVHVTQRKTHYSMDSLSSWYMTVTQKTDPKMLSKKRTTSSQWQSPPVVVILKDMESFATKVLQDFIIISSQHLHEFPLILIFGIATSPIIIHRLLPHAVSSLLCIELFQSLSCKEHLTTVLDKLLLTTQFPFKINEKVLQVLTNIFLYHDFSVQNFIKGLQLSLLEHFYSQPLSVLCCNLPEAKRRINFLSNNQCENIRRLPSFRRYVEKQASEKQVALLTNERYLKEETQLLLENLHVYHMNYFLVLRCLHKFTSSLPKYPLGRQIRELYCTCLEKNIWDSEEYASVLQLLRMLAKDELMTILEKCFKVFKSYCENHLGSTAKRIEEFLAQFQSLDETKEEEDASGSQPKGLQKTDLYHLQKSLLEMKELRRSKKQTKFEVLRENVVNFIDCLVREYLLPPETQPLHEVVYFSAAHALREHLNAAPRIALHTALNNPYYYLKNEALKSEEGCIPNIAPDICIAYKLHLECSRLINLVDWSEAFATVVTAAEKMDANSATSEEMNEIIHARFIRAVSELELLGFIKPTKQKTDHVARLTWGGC
inactive: [1] 0.018 | [2] -0.09 | [3] -0.093 | [4] -0.142 | entinostat -0.004 | vorinostat 0.236 | citarinostat 0.023 | silmitasertib 0.058 | [5] 0.008 | [6] -0.188

MTOR (UniProt P42345)
active: [3] -0.315
inactive: [1] -0.016 | [2] -0.102 | [4] -0.111 | entinostat 0.042 | vorinostat 0.049 | citarinostat 0.035 | silmitasertib 0.102 | [5] -0.065 | [6] -0.004

NMD3 (UniProt Q96D46)
inactive: [1] -0.159 | [2] -0.034 | [3] -0.098 | [4] -0.037 | entinostat -0.001 | vorinostat 0 | citarinostat 0.085 | silmitasertib -0.048 | [5] -0.071 | [6] -0.047

MRPS15 (UniProt P82914)
inactive: [1] 0.039 | [2] 0.06 | [3] -0.057 | [4] 0.119 | entinostat 0.072 | vorinostat 0.077 | citarinostat 0.028 | silmitasertib -0.114 | [5] 0.085 | [6] -0.031

MINK1 (UniProt Q8N4C8)
inactive: [1] 0.006 | [2] -0.032 | [3] -0.097 | [4] 0.005 | entinostat 0.045 | vorinostat 0.057 | citarinostat 0.077 | silmitasertib -0.041 | [5] 0.015 | [6] -0.119

NAA11 (UniProt Q9BSU3)
active: entinostat 0.375
inactive: [1] 0.139 | [2] -0.048 | [3] -0.072 | [4] 0.167 | citarinostat -0.05 | silmitasertib -0.001 | [5] -0.064 | [6] -0.022

MT-ND1 (UniProt P03886)
Sequence of UniProt P03886 (P03886 whole entry, looked up): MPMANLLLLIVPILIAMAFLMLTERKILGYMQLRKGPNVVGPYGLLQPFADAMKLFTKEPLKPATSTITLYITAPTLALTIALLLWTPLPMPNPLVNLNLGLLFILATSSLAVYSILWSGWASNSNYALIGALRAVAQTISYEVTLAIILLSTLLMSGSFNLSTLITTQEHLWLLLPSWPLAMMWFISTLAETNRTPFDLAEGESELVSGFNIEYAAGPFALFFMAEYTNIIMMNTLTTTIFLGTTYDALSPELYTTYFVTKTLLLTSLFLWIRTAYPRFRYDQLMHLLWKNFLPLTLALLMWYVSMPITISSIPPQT
inactive: [1] 0.166 | [2] 0.244 | [3] -0.004 | [4] 0.289 | entinostat -0.051 | citarinostat 0.05 | silmitasertib 0.039 | [5] 0.1 | [6] -0.075

NAGPA (UniProt Q9UK23)
inactive: [1] 0.051 | [2] -0.045 | [3] 0.03 | entinostat 0.04 | vorinostat -0.122 | citarinostat 0.074 | silmitasertib -0.237 | [5] 0.043 | [6] -0.023

NIPSNAP2 (UniProt O75323)
inactive: [1] -0.084 | [2] -0.047 | [3] -0.004 | [4] -0.033 | entinostat 0.027 | vorinostat -0.016 | citarinostat -0.021 | silmitasertib -0.039 | [5] -0.179 | [6] 0.023

NCBP2AS2 (UniProt Q69YL0)
inactive: [1] -0.21 | [2] -0.161 | [3] -0.312 | [4] -0.157 | entinostat -0.004 | vorinostat 0.024 | citarinostat 0 | silmitasertib 0.024 | [6] -0.046

NASP (UniProt P49321)
inactive: [1] -0.009 | [2] -0.081 | [3] -0.06 | [4] -0.054 | entinostat 0.035 | vorinostat 0.028 | citarinostat 0.035 | silmitasertib 0.063 | [5] -0.034 | [6] -0.02

NMNAT1 (UniProt Q9HAN9)
Sequence of UniProt Q9HAN9 (Q9HAN9 whole entry, looked up): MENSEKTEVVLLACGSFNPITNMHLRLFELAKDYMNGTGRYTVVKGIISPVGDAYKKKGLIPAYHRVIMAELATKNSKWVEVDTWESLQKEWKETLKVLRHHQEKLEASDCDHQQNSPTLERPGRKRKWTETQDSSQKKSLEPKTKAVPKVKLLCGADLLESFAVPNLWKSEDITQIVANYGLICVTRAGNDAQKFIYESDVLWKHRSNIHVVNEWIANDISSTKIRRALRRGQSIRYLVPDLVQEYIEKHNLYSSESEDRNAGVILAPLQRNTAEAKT
inactive: [1] 0.171 | [2] 0.145 | [3] 0.197 | [4] 0.081 | entinostat 0.002 | vorinostat -0.077 | citarinostat -0.033 | silmitasertib 0.201 | [5] 0.259 | [6] -0.174

PAFAH2 (UniProt Q99487)
inactive: [1] 0.079 | [2] -0.194 | [4] 0.04 | entinostat 0.075

NPM3 (UniProt O75607)
inactive: [1] 0.029 | [2] 0.02 | [3] 0.216 | [4] 0.017 | entinostat -0.019 | vorinostat -0.023 | citarinostat -0.059 | silmitasertib 0.137 | [6] -0.101

NACC1 (UniProt Q96RE7)
inactive: [1] 0.099 | [2] -0.082 | [3] -0.173 | [4] -0.075 | entinostat 0.062 | vorinostat 0.148 | citarinostat 0.235 | silmitasertib -0.027 | [5] -0.257 | [6] -0.057

NT5DC1 (UniProt Q5TFE4)
active: [6] 0.236
inactive: [1] -0.057 | [2] -0.052 | [3] -0.003 | [4] -0.012 | entinostat -0.037 | vorinostat -0.013 | citarinostat 0.003 | silmitasertib 0.025 | [5] -0.038

PAAF1 (UniProt Q9BRP4)
inactive: [1] 0.028 | [2] -0.011 | [3] -0.078 | [4] 0.019 | entinostat 0.006 | vorinostat -0.013 | citarinostat -0.003 | silmitasertib -0.001 | [5] 0.014 | [6] -0.025

NDUFS4 (UniProt O43181)
inactive: [1] -0.015 | [2] 0.026 | [3] 0.005 | [4] 0.053 | entinostat -0.095 | vorinostat -0.058 | citarinostat -0.069 | silmitasertib 0.03 | [5] 0.007 | [6] -0.039

NDUFA4 (UniProt O00483)
inactive: [1] 0.026 | [2] 0.009 | [3] -0.075 | [4] -0.013 | entinostat 0.061 | vorinostat -0.11 | citarinostat 0.037 | silmitasertib -0.005 | [5] -0.056 | [6] -0.098

OPHN1 (UniProt O60890)
inactive: [1] 0.073 | [2] -0.134 | [3] -0.056 | entinostat -0.084 | vorinostat 0.128 | citarinostat 0.021 | silmitasertib 0.031 | [5] -0.046 | [6] 0.094

MYH16 (UniProt Q9H6N6)
inactive: [1] 0.467 | [2] 0.051 | [3] -0.057 | [4] 0.051 | entinostat 0.289 | vorinostat 0.291 | silmitasertib -0.044

ORC5 (UniProt O43913)
inactive: [1] -0.322 | [2] -0.188 | [3] -0.253 | [4] -0.058 | entinostat -0.101 | vorinostat 0.139 | citarinostat 0.039 | silmitasertib -0.072 | [6] -0.004

MRFAP1 (UniProt Q9Y605)
inactive: [1] 0.134 | [2] 0.01 | [3] 0.021 | [4] -0.082 | entinostat 0.014 | vorinostat 0.15 | citarinostat 0.133 | silmitasertib -0.019 | [6] -0.028

MPHOSPH8 isoform 2 (UniProt Q99549)
inactive: [1] 0.257 | [2] 0.004 | [3] 0.161 | [4] -0.018 | entinostat -0.191 | silmitasertib -0.083 | [5] 0.189

NIPSNAP3B (UniProt Q9BS92)
Sequence of UniProt Q9BS92 (Q9BS92 whole entry, looked up): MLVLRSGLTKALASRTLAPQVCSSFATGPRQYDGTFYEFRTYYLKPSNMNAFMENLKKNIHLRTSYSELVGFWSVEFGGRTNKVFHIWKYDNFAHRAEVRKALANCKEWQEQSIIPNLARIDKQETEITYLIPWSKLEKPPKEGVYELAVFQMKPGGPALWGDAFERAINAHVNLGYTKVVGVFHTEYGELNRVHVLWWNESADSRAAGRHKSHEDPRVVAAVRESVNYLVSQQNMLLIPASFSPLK
inactive: [1] 0.279 | [2] 0.011 | [3] -0.069 | [4] 0.053 | entinostat -0.001 | vorinostat -0.064 | citarinostat 0.137 | silmitasertib -0.022 | [6] -0.09

MLST8 (UniProt Q9BVC4)
inactive: [1] 0.064 | [2] -0.201 | [3] -0.182 | [4] -0.082 | entinostat 0.127 | citarinostat 0.043 | silmitasertib 0.105 | [5] -0.03 | [6] -0.025

NFYB (UniProt P25208)
inactive: [1] -0.022 | [2] 0.102 | [3] -0.074 | [4] 0.069 | entinostat -0.001 | vorinostat -0.038 | citarinostat -0.006 | silmitasertib 0.043 | [6] 0.033

MMS19 isoform 8 (UniProt Q96T76)
inactive: [1] 0.01 | [2] -0.026 | [3] -0.157 | [4] -0.072 | entinostat 0.066 | vorinostat 0.017 | citarinostat 0.097 | silmitasertib 0.085 | [5] -0.003 | [6] -0.007

NA isoform 3 (UniProt Q4G0T1)
Sequence of UniProt Q4G0T1 (Q4G0T1 whole entry, looked up): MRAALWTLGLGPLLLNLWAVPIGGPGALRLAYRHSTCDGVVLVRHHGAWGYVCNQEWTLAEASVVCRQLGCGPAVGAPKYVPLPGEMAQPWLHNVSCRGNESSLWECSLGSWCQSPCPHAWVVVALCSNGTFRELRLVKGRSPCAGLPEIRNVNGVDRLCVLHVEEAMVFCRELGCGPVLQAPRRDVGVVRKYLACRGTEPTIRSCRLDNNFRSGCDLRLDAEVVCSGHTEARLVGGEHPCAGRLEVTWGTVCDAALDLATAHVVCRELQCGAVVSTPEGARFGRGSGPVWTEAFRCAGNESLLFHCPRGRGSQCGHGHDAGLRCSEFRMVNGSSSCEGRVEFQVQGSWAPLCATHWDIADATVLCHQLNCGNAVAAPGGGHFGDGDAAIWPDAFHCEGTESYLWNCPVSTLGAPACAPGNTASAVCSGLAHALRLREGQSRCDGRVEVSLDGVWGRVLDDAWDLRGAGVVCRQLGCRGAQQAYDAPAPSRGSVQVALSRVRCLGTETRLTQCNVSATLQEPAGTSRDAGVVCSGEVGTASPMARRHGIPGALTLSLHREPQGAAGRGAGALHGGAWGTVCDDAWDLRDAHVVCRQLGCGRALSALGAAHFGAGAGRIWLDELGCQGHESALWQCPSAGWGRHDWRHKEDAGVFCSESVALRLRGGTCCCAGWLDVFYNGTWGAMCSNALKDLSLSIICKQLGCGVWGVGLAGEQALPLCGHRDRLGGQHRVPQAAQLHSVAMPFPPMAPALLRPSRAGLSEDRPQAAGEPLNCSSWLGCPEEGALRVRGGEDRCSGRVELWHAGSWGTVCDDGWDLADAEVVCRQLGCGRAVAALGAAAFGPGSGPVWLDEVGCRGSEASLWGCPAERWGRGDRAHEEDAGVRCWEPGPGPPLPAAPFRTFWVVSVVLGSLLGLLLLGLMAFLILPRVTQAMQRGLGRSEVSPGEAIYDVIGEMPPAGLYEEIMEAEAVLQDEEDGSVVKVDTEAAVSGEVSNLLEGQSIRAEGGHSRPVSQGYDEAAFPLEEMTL
inactive: [1] -0.114 | [2] -0.207 | [3] 0.015 | [4] -0.02 | entinostat 0.01 | silmitasertib 0.037

MLX (UniProt Q9UH92)
Sequence of UniProt Q9UH92 (Q9UH92 whole entry, looked up): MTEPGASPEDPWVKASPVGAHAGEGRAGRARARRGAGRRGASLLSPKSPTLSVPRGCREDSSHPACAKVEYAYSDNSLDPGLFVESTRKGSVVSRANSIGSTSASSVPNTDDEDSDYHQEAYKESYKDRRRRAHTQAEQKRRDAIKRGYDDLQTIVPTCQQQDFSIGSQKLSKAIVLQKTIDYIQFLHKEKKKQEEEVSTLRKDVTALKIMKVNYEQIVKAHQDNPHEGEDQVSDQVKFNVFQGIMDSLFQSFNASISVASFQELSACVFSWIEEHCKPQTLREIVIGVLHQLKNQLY
inactive: [1] 0.144 | [2] -0.115 | [3] -0.177 | entinostat 0.005 | vorinostat 0.095 | citarinostat 0.139 | silmitasertib -0.091 | [5] -0.086 | [6] -0.175

NUMBL (UniProt Q9Y6R0)
inactive: [1] -0.101 | [2] 0.016 | [3] -0.154 | [4] 0.002 | entinostat 0.01 | vorinostat 0.078 | silmitasertib -0.037 | [5] 0.016
